According to PubChem BioAssay (EPA / NIEHS):
Inconclusive results are not listed. Active and inactive are the calls of the source. Rule for the calls, unless noted: active = hit-call score of the fitted dose curve at least 0.9, where 1 is the maximum; inactive = score below 0.9.

Columns and labels:
[1] = ATG_CRE_CIS: Attagene CIS-FACTORIAL HepG2 Assay for human cAMP Responsive Element (CRE) binding protein 3 (AID 2282926); details: HepG2 CRE cis-reporter, Attagene multiplexed mRNA; actives raise or lower the signal
How it was run: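 Endogenous CRE-binding activity in HepG2 is reported through a cis-regulated transfected reporter. Following a day of exposure, mRNA levels are determined by reverse transcription PCR and fluorescent fragment analysis; fits run in both directions versus DMSO.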

[2] = target: Paired box protein Pax-6 (Homo sapiens) (UniProt P26367); experiment: ATG_Pax6_CIS: Attagene CIS-FACTORIAL HepG2 Assay for human Paired Box 6 (PAX6) (AID 2282956); details: HepG2 CIS-FACTORIAL PAX6 reporter transcription, RNA readout; actives raise or lower the signal
Sequence of Paired box protein Pax-6 (Homo sapiens) (P26367 whole entry, looked up): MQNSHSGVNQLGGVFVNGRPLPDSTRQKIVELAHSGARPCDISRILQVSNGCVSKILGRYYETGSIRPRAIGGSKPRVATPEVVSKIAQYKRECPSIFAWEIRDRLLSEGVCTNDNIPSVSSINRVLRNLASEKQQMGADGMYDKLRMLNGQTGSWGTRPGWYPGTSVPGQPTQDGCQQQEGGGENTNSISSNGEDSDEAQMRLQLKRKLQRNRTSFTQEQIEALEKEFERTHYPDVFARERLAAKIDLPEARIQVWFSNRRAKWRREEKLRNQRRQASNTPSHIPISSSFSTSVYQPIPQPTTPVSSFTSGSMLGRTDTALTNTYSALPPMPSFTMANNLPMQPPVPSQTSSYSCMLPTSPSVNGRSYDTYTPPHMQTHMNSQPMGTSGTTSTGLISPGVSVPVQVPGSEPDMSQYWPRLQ
How it was run: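 HepG2 cells transiently transfected with multiplexed cis-promoter reporter units (endogenous TF activity) were dosed for 24 h. Reporter mRNA was quantified by RT-PCR, 6-FAM labeling, HpaI digestion and capillary electrophoresis; bidirectional fitting versus DMSO baseline.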

[3] = target: Transcription factor Sp1 (Homo sapiens) (UniProt P08047); experiment: ATG_Sp1_CIS: Attagene CIS-FACTORIAL HepG2 Assay for human Specificity Protein 1 (Sp1) (AID 2282961); details: HepG2 Sp1 cis-reporter transcription, actives raise or lower the signal
Sequence of Transcription factor Sp1 (Homo sapiens) (P08047 whole entry, looked up, the tested form may be a part): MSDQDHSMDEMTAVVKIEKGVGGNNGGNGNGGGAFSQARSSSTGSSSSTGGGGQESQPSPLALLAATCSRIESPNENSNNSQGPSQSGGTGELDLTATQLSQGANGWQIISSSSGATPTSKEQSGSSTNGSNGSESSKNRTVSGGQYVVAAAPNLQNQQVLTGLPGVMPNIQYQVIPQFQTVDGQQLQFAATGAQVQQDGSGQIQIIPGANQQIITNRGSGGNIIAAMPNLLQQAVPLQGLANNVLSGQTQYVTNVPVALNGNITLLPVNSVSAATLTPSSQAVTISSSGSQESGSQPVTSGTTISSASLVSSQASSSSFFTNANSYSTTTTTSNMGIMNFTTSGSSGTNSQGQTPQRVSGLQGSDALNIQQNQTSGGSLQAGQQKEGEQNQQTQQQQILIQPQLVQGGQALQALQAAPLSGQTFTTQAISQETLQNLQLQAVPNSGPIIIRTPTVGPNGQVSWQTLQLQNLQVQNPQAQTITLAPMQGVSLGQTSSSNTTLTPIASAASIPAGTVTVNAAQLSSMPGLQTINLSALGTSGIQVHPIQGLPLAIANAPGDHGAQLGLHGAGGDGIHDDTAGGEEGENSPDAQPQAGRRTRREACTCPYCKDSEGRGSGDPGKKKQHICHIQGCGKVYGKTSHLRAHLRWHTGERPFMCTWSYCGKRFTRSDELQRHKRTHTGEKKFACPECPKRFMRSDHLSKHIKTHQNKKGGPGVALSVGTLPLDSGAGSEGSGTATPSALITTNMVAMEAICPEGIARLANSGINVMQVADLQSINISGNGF
How it was run: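 Endpoint reflects endogenous Sp1 transcriptional activity, not an exogenous fusion protein: HepG2 cells with transfected cis-regulated reporters, 24 h dosing, RT-PCR/capillary electrophoresis mRNA read-out, DMSO-normalised bidirectional fit.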

[4] = ATG_SREBP_CIS: Attagene CIS-FACTORIAL HepG2 Assay for human Sterol Regulatory Element Binding (SREBP) (AID 2282962); details: HepG2 Attagene cis-factorial SREBP reporter, mRNA; actives raise or lower the signal
How it was run: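 HepG2 cells transiently transfected with multiplexed cis-element reporter units report endogenous transcription factor activity. After 24 h of chemical exposure, reporter mRNA was quantified by RT-PCR, 6-FAM labelling, HpaI digestion and capillary electrophoresis; bidirectional fits used DMSO as baseline.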

[5] = target: Signal transducer and activator of transcription 3 (Homo sapiens) (UniProt P40763); experiment: ATG_STAT3_CIS: Attagene CIS-FACTORIAL HepG2 Assay for human Signal Transducer and Activator of Transcription 3 (STAT3) (AID 2282963); details: HepG2, Attagene cis-factorial STAT3 reporter transcription; actives raise or lower the signal
Sequence of Signal transducer and activator of transcription 3 (Homo sapiens) (P40763 whole entry, looked up): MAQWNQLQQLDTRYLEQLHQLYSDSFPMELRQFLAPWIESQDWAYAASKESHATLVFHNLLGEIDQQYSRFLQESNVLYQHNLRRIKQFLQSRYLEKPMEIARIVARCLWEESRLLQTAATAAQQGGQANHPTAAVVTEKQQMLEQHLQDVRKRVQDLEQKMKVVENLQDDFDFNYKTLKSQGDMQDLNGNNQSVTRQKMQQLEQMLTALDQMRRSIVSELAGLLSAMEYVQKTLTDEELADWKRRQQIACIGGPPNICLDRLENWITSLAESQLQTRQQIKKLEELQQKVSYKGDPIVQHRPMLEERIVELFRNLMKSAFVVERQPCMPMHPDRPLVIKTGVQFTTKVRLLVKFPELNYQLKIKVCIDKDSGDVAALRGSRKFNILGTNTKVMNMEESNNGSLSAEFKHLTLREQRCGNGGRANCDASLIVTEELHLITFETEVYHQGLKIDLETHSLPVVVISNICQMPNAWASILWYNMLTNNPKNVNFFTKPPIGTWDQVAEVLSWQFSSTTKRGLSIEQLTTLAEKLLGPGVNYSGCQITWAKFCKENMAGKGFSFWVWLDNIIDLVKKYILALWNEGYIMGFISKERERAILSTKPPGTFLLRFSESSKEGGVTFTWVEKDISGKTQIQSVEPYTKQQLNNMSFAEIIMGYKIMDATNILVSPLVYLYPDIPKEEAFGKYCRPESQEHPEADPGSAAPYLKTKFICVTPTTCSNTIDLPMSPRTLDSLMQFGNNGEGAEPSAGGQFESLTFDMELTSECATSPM
How it was run: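 After a 24 h compound incubation, total RNA from MRTU-transfected HepG2 cells was converted to cDNA and reporter sequences PCR-amplified, labelled and profiled by capillary electrophoresis. Gain and loss of signal were referenced to DMSO.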

[6] = ATG_TA_CIS: Attagene CIS-FACTORIAL HepG2 Assay for human TA Basal Promoter (AID 2282964); details: HepG2 Attagene CIS-factorial TA basal promoter reporter; actives raise or lower the signal
How it was run: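 Background-control readout: TA basal promoter reporter mRNA, fitted in both directions relative to DMSO. Measured by RT-PCR and capillary electrophoresis 24 hours after treating HepG2 human liver cells transiently carrying multiplexed cis-regulated reporter constructs.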

[7] = ATG_TCF_b_cat_CIS: Attagene CIS-FACTORIAL HepG2 Assay for human T-Cell-Factor with beta-catenin (TCF/b-cat) (AID 2282965); details: HepG2 TCF/beta-catenin cis-reporter transcription, actives raise or lower the signal
How it was run: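 Measured: reporter mRNA in HepG2 transiently transfected with cis-promoter reporter units, 24 h after chemical addition. Fitting was bidirectional, DMSO as negative control.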

[8] = ATG_TAL_CIS: Attagene CIS-FACTORIAL HepG2 Assay for human TAL Basal Promoter (AID 2282966); details: HepG2 Attagene cis-factorial TAL promoter reporter; actives raise or lower the signal;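 note: background control endpoint measuring basal TAL promoter reporter mRNA not a specific factor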
How it was run: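 In this cell-based multiplex, HepG2 liver cells bearing cis-promoter reporter constructs are dosed for 24 hours. Total RNA is reverse-transcribed and amplified, labelled fragments are sized by capillary electrophoresis, and signal changes are fitted bidirectionally versus DMSO.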

[9] = ATG_TGFb_CIS: Attagene CIS-FACTORIAL HepG2 Assay for human Transforming Growth Factor (TGF) (AID 2282967); details: HepG2 Attagene CIS TGFb reporter, mRNA transcription; actives raise or lower the signal
How it was run: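 Endogenous TGFB1-linked transcription factor activity read as reporter mRNA via RT-PCR and capillary electrophoresis, 24 h after dosing transiently transfected HepG2 cells. Gain or loss of signal fitted relative to DMSO.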

[10] = ATG_VDRE_CIS: Attagene CIS-FACTORIAL HepG2 Assay for human Vitamin D Receptor Element (VDRE) (AID 2282968); details: HepG2 VDRE cis-reporter transcription, actives raise or lower the signal
How it was run: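 In transiently transfected HepG2 liver cells, gain or loss of reporter mRNA after 24 h exposure is scored relative to DMSO, using fluorescence detection by capillary electrophoresis of RT-PCR products.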

[11] = target: X-box-binding protein 1 (Homo sapiens) (UniProt P17861); experiment: ATG_Xbp1_CIS: Attagene CIS-FACTORIAL HepG2 Assay for human X-box Binding Protein 1 (XBP1) (AID 2282972); details: HepG2 XBP1 cis-element reporter, Attagene multiplex; actives raise or lower the signal
Sequence of X-box-binding protein 1 (Homo sapiens) (P17861 whole entry, looked up): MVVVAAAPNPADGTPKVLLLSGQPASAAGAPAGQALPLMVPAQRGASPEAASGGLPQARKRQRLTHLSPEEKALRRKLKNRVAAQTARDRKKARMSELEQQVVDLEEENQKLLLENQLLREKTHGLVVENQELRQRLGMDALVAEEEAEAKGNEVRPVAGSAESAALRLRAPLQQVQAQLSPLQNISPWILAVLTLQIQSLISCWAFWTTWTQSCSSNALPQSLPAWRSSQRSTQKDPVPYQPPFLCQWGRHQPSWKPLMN
How it was run: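 HepG2 cells transiently transfected with cis-regulated multiple reporter transcription units; endogenous transcription factor activity measured 24 hours after chemical dosing. Reporter mRNA quantified by RT-PCR, 6-FAM primer extension, HpaI digestion and capillary electrophoresis; bidirectional fitting versus DMSO.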

[12] = ATG_M_32_TRANS: Attagene TRANS-FACTORIAL HepG2 Assay for M32 Transcription Factor (Internal Marker) (AID 2282984; active = hit-call score of the fitted dose curve at least 0.9, where 1 is the maximum;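 note: transcript level of a background control reporter unit measured by RT-PCR and capillary electrophoresis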); details: HepG2 Attagene TRANS M32 internal marker reporter
How it was run: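 Using transiently transfected HepG2 cells exposed to test chemicals for 24 h, reporter transcripts are converted to labelled cDNA fragments and quantified by capillary electrophoresis. DMSO defines the activity baseline.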

[13] = target: Transcriptional activator Myb (Homo sapiens) (UniProt P10242); experiment: ATG_Myb_CIS: Attagene CIS-FACTORIAL HepG2 Assay for human Myeloblastosis (Myb) Proto-Oncogene Transcription Factor (AID 2282986); details: HepG2 Attagene CIS-FACTORIAL Myb reporter transcription; actives raise or lower the signal
How it was run: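 In this HepG2 transient-transfection format, cis-regulated reporter mRNA is quantified 24 h post-dosing by RT-PCR with capillary electrophoresis, fitted bidirectionally to DMSO baseline.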

[14] = target: Nuclear respiratory factor 1 (Homo sapiens) (UniProt Q16656); experiment: ATG_NRF1_CIS: Attagene CIS-FACTORIAL HepG2 Assay for human Nuclear Respiratory Factor 1 (NRF1) Orphan Gene (AID 2282987); details: HepG2 NRF1 cis-element reporter, Attagene multiplex; actives raise or lower the signal
Sequence of Nuclear respiratory factor 1 (Homo sapiens) (Q16656 whole entry, looked up): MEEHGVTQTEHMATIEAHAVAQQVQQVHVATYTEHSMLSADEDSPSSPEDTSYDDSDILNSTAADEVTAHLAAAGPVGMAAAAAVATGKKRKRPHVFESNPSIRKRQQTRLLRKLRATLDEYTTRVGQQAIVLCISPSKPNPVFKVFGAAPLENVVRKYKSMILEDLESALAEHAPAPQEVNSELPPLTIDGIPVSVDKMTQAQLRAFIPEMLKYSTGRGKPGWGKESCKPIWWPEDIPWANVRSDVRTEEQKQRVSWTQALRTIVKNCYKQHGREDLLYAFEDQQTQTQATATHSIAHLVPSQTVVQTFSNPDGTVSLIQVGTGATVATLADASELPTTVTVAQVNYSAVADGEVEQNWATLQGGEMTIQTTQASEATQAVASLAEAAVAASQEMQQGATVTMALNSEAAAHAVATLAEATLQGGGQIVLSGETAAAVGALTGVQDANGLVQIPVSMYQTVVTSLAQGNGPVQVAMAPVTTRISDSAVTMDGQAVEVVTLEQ
How it was run: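 Using DMSO as baseline, gain- or loss-of-signal was fitted for reporter mRNA levels in HepG2 cells transiently transfected with cis-regulated reporter units. Samples were taken 24 h after dosing and read by RT-PCR with capillary electrophoresis.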

[15] = ATG_NFI_CIS: Attagene CIS-FACTORIAL HepG2 Assay for human Nuclear Factor I (NFI) (AID 2282989); details: HepG2 cis-regulatory reporter, NFI response element transcription; actives raise or lower the signal
How it was run: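 Reporter transcripts were measured by RT-PCR with fluorescent primer extension and capillary electrophoresis 24 h post-treatment. HepG2 cells carried transiently transfected cis-regulated reporter constructs reporting endogenous factor activity; gain or loss fitted against DMSO baseline.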

[16] = target: Myc proto-oncogene protein (Homo sapiens) (UniProt P01106); experiment: ATG_Myc_CIS: Attagene CIS-FACTORIAL HepG2 Assay for human Myelocytomatosis (Myc) Proto-Oncogene Transcription Factor (AID 2282990); details: HepG2, Attagene cis-reporter transcription factor activity; actives raise or lower the signal
Sequence of Myc proto-oncogene protein (Homo sapiens) (P01106 whole entry, looked up): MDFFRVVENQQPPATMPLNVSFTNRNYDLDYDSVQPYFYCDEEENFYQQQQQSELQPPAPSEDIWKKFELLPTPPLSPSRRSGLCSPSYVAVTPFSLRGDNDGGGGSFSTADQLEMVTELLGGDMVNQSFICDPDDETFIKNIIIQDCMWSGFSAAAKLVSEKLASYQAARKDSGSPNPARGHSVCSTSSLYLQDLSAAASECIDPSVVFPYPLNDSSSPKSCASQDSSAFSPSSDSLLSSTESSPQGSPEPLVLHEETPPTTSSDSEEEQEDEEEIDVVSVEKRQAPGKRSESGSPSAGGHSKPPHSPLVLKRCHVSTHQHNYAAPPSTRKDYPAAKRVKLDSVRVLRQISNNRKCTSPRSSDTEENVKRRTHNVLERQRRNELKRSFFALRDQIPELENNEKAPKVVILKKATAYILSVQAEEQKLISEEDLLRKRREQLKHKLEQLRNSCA
How it was run: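 Cells of the HepG2 human liver line bear multiple cis-driven reporter transcription units. Reporter mRNA after 24 h exposure is reverse-transcribed, amplified, labelled and resolved by capillary electrophoresis, with gain- or loss-of-signal fitting relative to DMSO.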

[17] = ATG_NF_kB_CIS: Attagene CIS-FACTORIAL HepG2 Assay for human Nuclear Factor Kappa B (NF-kB) (AID 2282991); details: HepG2 Attagene cis-factorial NF-kB reporter mRNA; actives raise or lower the signal
How it was run: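 Endpoint from a 52-component multiplexed HepG2 reporter panel: cis-regulated transcription units transiently transfected, 24 h dosing, reporter mRNA quantified by RT-PCR and capillary electrophoresis, scored as increase or decrease against DMSO.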

[18] = ATG_Oct_MLP_CIS: Attagene CIS-FACTORIAL HepG2 Assay for human Octamer-Binding Transcription Factor (Oct) (AID 2282993); details: HepG2 Attagene cis-factorial Oct reporter, mRNA; actives raise or lower the signal
How it was run: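 Readout is reporter transcript level from RT-PCR with fluorescent primer extension and capillary electrophoresis, fitted in both directions against DMSO. Transfected HepG2 reporter units report endogenous factor activity after 24 h dosing.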

[19] = target: Hepatocyte nuclear factor 3-beta (Homo sapiens) (UniProt Q9Y261); experiment: ATG_FoxA2_CIS: Attagene CIS-FACTORIAL HepG2 Assay for human Forkhead box A2 (FOXA2) (AID 2282942); details: HepG2 cis-reporter transcription factor activity, 24 h; actives raise or lower the signal
Sequence of Hepatocyte nuclear factor 3-beta (Homo sapiens) (Q9Y261 whole entry, looked up): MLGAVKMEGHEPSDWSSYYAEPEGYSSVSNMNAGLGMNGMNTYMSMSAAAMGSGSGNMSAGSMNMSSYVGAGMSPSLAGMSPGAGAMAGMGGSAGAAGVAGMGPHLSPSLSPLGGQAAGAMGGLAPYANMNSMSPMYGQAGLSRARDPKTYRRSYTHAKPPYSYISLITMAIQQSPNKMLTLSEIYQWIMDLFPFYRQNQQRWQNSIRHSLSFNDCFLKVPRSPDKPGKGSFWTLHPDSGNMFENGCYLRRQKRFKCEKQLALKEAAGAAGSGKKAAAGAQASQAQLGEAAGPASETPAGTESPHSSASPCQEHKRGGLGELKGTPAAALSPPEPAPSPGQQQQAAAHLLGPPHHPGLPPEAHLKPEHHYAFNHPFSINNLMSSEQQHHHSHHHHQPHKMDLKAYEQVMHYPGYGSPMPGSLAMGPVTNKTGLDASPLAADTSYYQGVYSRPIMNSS
How it was run: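 Measured: reporter mRNA induction or loss in HepG2 transiently carrying multiple cis-regulated reporter units, 24 h after dosing. Quantified by RT-PCR plus capillary electrophoresis, normalised to DMSO.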

[20] = target: Aryl hydrocarbon receptor (Homo sapiens) (UniProt P35869); experiment: ATG_Ahr_CIS: Attagene CIS-FACTORIAL HepG2 Assay for human Aryl Hydrocarbon Receptor (Ahr) (AID 2282930); details: HepG2 AhR cis-factorial reporter transcription; actives raise or lower the signal
Sequence of Aryl hydrocarbon receptor (Homo sapiens) (P35869 whole entry, looked up): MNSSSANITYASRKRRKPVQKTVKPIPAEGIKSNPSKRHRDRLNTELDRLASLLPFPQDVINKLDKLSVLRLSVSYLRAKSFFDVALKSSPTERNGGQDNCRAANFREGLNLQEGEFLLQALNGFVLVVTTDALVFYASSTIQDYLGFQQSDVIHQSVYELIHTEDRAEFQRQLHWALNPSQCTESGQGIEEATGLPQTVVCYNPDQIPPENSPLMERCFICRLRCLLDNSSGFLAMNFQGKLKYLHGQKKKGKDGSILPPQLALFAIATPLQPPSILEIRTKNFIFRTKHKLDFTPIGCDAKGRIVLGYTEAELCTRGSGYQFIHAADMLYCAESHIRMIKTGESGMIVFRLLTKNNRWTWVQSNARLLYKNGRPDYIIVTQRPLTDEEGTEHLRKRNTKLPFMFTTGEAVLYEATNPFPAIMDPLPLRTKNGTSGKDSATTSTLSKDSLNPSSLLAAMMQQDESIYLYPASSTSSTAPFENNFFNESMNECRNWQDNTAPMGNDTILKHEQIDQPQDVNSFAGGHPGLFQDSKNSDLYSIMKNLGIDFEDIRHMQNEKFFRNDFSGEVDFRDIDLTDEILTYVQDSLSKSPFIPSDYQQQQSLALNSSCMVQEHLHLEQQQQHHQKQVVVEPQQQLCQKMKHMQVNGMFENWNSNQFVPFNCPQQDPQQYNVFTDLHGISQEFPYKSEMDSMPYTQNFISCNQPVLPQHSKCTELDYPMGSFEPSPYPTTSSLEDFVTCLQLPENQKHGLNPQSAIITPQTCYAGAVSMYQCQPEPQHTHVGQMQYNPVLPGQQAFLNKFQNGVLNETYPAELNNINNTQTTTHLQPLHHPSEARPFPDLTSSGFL
How it was run: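 HepG2, transient MRTU (cis) transfection, 24 h exposure. RNA → cDNA → PCR → 6-FAM primer extension → HpaI 2 h 37 C → CE. Fit: bidirectional, DMSO baseline.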

Measured: AC50

CC(=O)c1cc2c(cc1C)C(C)(C)C(C)CC2(C)C (centres undefined)
inactive: [5] | [6] | [8] | [9] | [10] | [12] | [14] | [17]
active: [1] 72.4 µM | [2] 100 µM | [3] 27.2 µM | [4] 46.1 µM | [7] 168 µM | [11] 66.6 µM | [13] 55.9 µM | [15] 25.4 µM | [16] 60.9 µM | [18] 64.3 µM

NNc1ccccc1
not listed: [10] | [20]
inactive: all other assays above

O=[N+]([O-])c1cc(C(F)(F)F)c(Cl)c([N+](=O)[O-])c1Cl
active: [3] 6.68 µM | [7] 5.54 µM | [10] 5.51 µM | [15] 6.17 µM | [17] 3.71 µM
not listed: [2] | [11] | [12] | [16] | [19]
inactive: all other assays above

O=C(O)c1cc[c]([Hg][Cl])cc1
active: [3] 11.1 µM | [11] 7.19 µM | [15] 11.1 µM | [18] 6.74 µM
not listed: [5] | [12]
inactive: all other assays above

CCOC(=O)C1OC1(C)c1ccccc1 (centres undefined)
not listed: [10] | [17]
inactive: all other assays above

CC(O)CN(CC(C)O)CC(C)O (centres undefined)
not listed: [10] | [17] | [20]
inactive: all other assays above

O=C1C(Cl)=C(Cl)C(=O)C(Cl)=C1Cl
active: [2] 132 µM | [9] 26.6 µM | [17] 34.6 µM
not listed: [5] | [16] | [20]
inactive: all other assays above

C=C(Cl)Cl
not listed: [5] | [10] | [12] | [17] | [20]
inactive: all other assays above

C[N+](C)(C)CC(=O)O
not listed: [10] | [11] | [17] | [19]
inactive: all other assays above

COCC(=O)N(c1c(C)cccc1C)N1CCOC1=O
active: [10] 65.9 µM
not listed: [16] | [19] | [20]
inactive: all other assays above

C=COCCCl
not listed: [2] | [19]
inactive: all other assays above

ClC1=C(Cl)[C@]2(Cl)[C@@H]3[C@@H](Cl)[C@H](Cl)C[C@@H]3[C@@]1(Cl)C2(Cl)Cl
not listed: [20]
inactive: all other assays above

CC(C)CCCCCCCOP(=O)(Oc1ccccc1)Oc1ccccc1
active: [4] 27.2 µM | [10] 1.66 µM
not listed: [19]
inactive: all other assays above

CCCCNP(N)(N)=S
not listed: [19] | [20]
inactive: all other assays above

CC1(C)CC(=O)CC(C)(C)N1[O]
not listed: [1] | [2] | [5] | [19]
inactive: all other assays above
